Results filed as inconclusive are left out. The source made the active and inactive calls. Unless noted, calls follow the shape of the full dose curve.
Legend:
[1] = Nuclear factor erythroid 2-related factor 2/antioxidant responsive element (Nrf2/ARE) small molecule agonists: qHTS cell viability counter screen in human keratinocytes (AID 1919968; active = well fitted curve in the direction sought with a large enough effect in the repeat runs; an effect the other way counts as inactive or inconclusive; also: nearly all actives have a fitted effect of over 55% in size; also: potency is read from the fitted curve at half-maximal effect)
Procedure, shortened: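 Viability counter-screen: KeratinoSens reporter cells, DMSO-delivered compounds, 23 h at 37 C, CellTiter-Fluor fluorescence.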

[2] = target: Gonadotropin-releasing hormone receptor (Homo sapiens) (UniProt P30968); test: Human gonadotropin-releasing hormone receptor (GnRHR) small molecule agonists, calcium flux assay in GnRHR-HEK293 cells (AID 1920063); also: nearly all actives have a fitted effect of over 35% in size
Procedure, shortened: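 Tox21-format agonist screen using human GnRHR-expressing HEK293 cells and a fluorescent calcium dye; kinetic 3-min fluorescence reading after compound addition, 15-point concentration series run in triplicate.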

[3] = target: KiSS-1 receptor (Homo sapiens) (UniProt Q969F8); test: Human kisspeptin (KISS1R) small molecule agonists, calcium flux assay in KISS1R-HEK293 cells (AID 1920064; active = well fitted curve in the direction sought with a large enough effect in the repeat runs; an effect the other way counts as inactive or inconclusive; also: potency is read from the fitted curve at half-maximal effect)
Procedure, shortened: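 Intracellular calcium mobilization in KISS1R-HEK293 cells was recorded by fluorescence (Ex/Em 480/540) for 3 min following compound addition to cells pre-loaded 1 h with calcium dye.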

[4] = G protein-coupled receptor (GPCR) small molecule agonists, calcium flux assay: HEK293 wild type cell line counter screen (AID 1920065)
Procedure, shortened: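 In this agonist-mode screen, ATP is the positive control and DMSO the vehicle. Cells grow 18 h before a 1 h dye incubation at 37 C; signal is taken at Ex/Em 480/540 over 3 min.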

[5] = p53 small molecule agonists, cell-based qHTS assay with human liver microsomes (AID 1963577);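 also: p53 response element beta-lactamase reporter cells with liver microsomes plus NADPH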
Procedure, shortened: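 HLM-supplemented p53RE-bla reporter assay: 16 h compound exposure at 37 C, microsomes and NADPH each 0.5 mg/mL final, read by fluorescence intensity.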

[6] = p53 small molecule agonists, cell-based qHTS assay with rat liver microsomes (AID 1963578)
Procedure, shortened: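 Quantitative HTS of the Tox21 10K library: p53RE-bla cells, rat liver microsomes plus NADPH at 0.5 mg/mL final each, 16 h at 37 C, beta-lactamase fluorescence detection.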

[7] = p53 small molecule agonists, cell-based qHTS assay with human liver microsomes: qHTS cell viability counter screen (AID 1963579); also: nearly all actives have a fitted effect of over 45% in size
Procedure, shortened: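 Viability of p53RE-bla cells is measured as CellTiter-Glo luminescence following a 16 h, 37 C incubation with compound, liver microsomes from human donors and NADPH.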

[8] = p53 small molecule agonists, cell-based qHTS assay with rat liver microsomes: qHTS cell viability counter screen (AID 1963580); also: nearly all actives have a fitted effect of over 45% in size
Procedure, shortened: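 HCT-116 p53RE-bla, 4,000 cells/well, 5 h pre-incubation; cpd + rat liver microsomes 0.5 mg/mL + NADPH 0.5 mg/mL (final); 16 h, 37 C; CellTiter-Glo, 30 min RT; luminescence.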

[9] = p53 small molecule agonists, cell-based qHTS assay: qHTS cell viability counter screen (AID 1963581); also: nearly all actives have a fitted effect of over 45% in size; also: potency is read from the fitted curve at half-maximal effect
Procedure, shortened: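 Compounds are pinned onto HCT-116 p53RE-bla cells and left 16 h at 37 C. Following the reporter FRET read, ATP is quantified by CellTiter-Glo luminescence after 30 min at room temperature.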

[10] = target: 5-hydroxytryptamine receptor 2A (Homo sapiens) (UniProt P28223); test: 5-hydroxytryptamine receptor 2A (HTR2A) small molecule antagonists, cell-based qHTS assay (AID 1963586); also: nearly all actives have a fitted effect of over 45% in size
Procedure, shortened: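 Antagonist-mode intracellular calcium assay: DOI (4 nM) added after 5 min compound pre-incubation at room temperature to dye-loaded HTR2A-CHO cells. Fluorescence followed for 3 min, sampled every second.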

[11] = target: Muscarinic acetylcholine receptor M1 (Homo sapiens) (UniProt P11229); test: Cholinergic receptor muscarinic 1 (CHRM1) small molecule antagonists, cell-based qHTS assay (AID 1963588); also: nearly all actives have a fitted effect of over 40% in size
Procedure, shortened: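 CHRM1-CHO calcium-flux assay, antagonist mode. Cells were seeded 18 h, dye-loaded 1 h at 37 C and given compound for 5 min at RT, then acetylcholine was added at 50nM. FDSS fluorescence was read 3 min; 15 concentrations, three runs.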

[12] = target: Muscarinic acetylcholine receptor M1 (Homo sapiens) (UniProt P11229); test: Cholinergic receptor muscarinic 1 (CHRM1) small molecule agonists, cell-based qHTS assay (AID 1963589); also: nearly all actives have a fitted effect of over 35% in size
Procedure, shortened: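 Stable CHRM1-CHO cells (human receptor) were incubated 18 h, dye-loaded for 1 h at 37 C and exposed to test compounds for agonist activity, with calcium-dependent fluorescence followed kinetically.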

[13] = cAMP Responsive Elements (CRE) small molecule agonists, cell-based qHTS assay (AID 1963590)
Procedure, shortened: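 FRET-based beta-lactamase readout (LiveBLAzer B/G, 2 h RT) quantified CRE activation in HEK 293T CRE-bla cells after 3 h treatment with DMSO-dissolved compounds.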

[14] = cAMP Responsive Elements (CRE) small molecule antagonists, cell-based qHTS assay (AID 1963591; active = well fitted inhibition curve with a large enough effect in the signal ratio in the repeat runs, not every such curve was filed as active; the % refers to the signal ratio)
Procedure, shortened: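 qHTS in CRE-bla HEK 293T cells: compound in DMSO, then 0.25 uM NKH477 (final), 3 h at 37 °C/5% CO2; beta-lactamase FRET read-out after 2 h substrate incubation.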

[15] = target: Beta-2 adrenergic receptor (Homo sapiens) (UniProt P07550); test: Adrenergic beta2 receptor (ADRB2) small molecule antagonists, cell-based qHTS assay (AID 1963592); also: series mostly up to about 92 µM; nearly all actives have a fitted effect of over 50% in size
Procedure, shortened: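 Cells (CHO, stable ADRB2 overexpression) incubated 18-20hr at 37C; compounds added from DMSO; agonist mix (1nM isoproterenol, 100uM IBMX, 25uM Ro-20-1724) added; 0.5hr RT; d2-cAMP and anti-cAMP-cryptate added; 1hr RT; 665/615 nm read.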

[16] = target: Beta-2 adrenergic receptor (Homo sapiens) (UniProt P07550); test: Adrenergic beta2 receptor (ADRB2) small molecule agonists, cell-based qHTS assay (AID 1963593);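 also: CHO cells stably overexpressing human ADRB2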
Procedure, shortened: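 CHO cells stably over-expressing ADRB2 were plated overnight at 37C, then dosed with compounds plus a stimulation mix containing 100uM IBMX and 25uM Ro-20-1724 for 0.5hr at room temperature. cAMP was measured by HTRF competition, 1hr.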

[17] = target: D(2) dopamine receptor (Homo sapiens) (UniProt P14416); test: Dopamine D2 receptor (DRD2) small molecule agonists, cell-based qHTS assay (AID 1963594); also: nearly all actives have a fitted effect of over 35% in size
Procedure, shortened: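 cAMP accumulation in DRD2-HEK293 cells measured by HTRF after 1 h detection; compounds added 10 min before NKH477 (200nM […]) forskolin-analogue stimulation, 30 min at room temperature, with Ro20-1724 present at 0.1 mM final.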

[18] = target: D(2) dopamine receptor (Homo sapiens) (UniProt P14416); test: Dopamine D2 receptor (DRD2) small molecule antagonists, cell-based qHTS assay (AID 1963595; active = well fitted inhibition curve with a large enough effect in the signal ratio in the repeat runs, with a control signal flat; the % refers to the signal ratio)
Procedure, shortened: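 In this cell-based antagonist screen, compounds act for 10 min at room temperature before a 30 min challenge with 12 nM quinpirole and 200 nM NKH477. cAMP is quantified by HTRF competition in DRD2-HEK293 cells containing 0.1 mM Ro20-1724.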

[19] = p53 small molecule agonists, cell-based qHTS assay (AID 1963582; active = well fitted activation curve with a large enough effect in the signal ratio in the repeat runs, not every such curve was filed as active; the % refers to the signal ratio)
Procedure, shortened: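 Agonist activity was scored from beta-lactamase FRET fluorescence in p53RE-bla cells treated 16 h at 37 C with compounds in DMSO, substrate incubation being 2 h at room temperature.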

[20] = target: 5-hydroxytryptamine receptor 2A (Homo sapiens) (UniProt P28223); test: 5-hydroxytryptamine receptor 2A (HTR2A) small molecule agonists, cell-based qHTS assay (AID 1963587); also: nearly all actives have a fitted effect of over 30% in size
Procedure, shortened: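 Kinetic calcium-flux fluorescence (2 min, 1 sec intervals) after compound addition in agonist mode. HTR2A-CHO cells were cultured 18 h, then dye-loaded 1 h at 37 C.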

Measured: Potency

Sequence of Muscarinic acetylcholine receptor M1 (Homo sapiens) (P11229 whole entry, looked up): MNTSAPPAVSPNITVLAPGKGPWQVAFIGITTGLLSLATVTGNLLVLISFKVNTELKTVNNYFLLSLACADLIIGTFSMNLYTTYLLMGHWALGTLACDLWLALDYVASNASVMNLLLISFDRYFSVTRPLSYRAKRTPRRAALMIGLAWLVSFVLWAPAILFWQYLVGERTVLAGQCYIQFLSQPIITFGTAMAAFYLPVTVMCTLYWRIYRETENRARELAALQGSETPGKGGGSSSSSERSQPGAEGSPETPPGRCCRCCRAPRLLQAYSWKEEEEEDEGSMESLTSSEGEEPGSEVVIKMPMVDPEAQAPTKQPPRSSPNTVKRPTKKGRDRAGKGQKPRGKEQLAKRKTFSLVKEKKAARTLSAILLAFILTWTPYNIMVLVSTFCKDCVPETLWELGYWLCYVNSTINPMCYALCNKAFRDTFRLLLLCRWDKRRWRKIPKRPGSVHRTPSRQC
Sequence of Beta-2 adrenergic receptor (Homo sapiens) (P07550 whole entry, looked up): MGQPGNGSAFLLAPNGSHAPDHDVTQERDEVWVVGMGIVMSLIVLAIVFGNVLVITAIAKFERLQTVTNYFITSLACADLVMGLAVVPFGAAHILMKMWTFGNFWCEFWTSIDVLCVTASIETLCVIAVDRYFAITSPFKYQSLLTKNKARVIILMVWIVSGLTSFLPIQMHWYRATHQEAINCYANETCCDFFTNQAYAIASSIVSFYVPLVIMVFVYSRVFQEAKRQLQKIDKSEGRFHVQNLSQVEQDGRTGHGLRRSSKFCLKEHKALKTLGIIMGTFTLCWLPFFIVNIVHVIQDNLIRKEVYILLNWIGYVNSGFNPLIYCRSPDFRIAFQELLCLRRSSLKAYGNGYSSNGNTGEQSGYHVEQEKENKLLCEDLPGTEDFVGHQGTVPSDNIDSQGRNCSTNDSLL
Sequence of Gonadotropin-releasing hormone receptor (Homo sapiens) (P30968 whole entry, looked up): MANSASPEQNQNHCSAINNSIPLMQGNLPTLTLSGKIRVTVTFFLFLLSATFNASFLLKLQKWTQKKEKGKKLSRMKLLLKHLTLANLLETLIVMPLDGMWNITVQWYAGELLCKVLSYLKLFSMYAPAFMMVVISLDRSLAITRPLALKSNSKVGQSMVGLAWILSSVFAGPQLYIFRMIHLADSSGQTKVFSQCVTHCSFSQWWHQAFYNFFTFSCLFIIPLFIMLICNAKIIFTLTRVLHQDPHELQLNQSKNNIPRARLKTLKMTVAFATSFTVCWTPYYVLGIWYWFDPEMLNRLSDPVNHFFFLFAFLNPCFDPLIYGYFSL
Sequence of KiSS-1 receptor (Homo sapiens) (Q969F8 whole entry, looked up): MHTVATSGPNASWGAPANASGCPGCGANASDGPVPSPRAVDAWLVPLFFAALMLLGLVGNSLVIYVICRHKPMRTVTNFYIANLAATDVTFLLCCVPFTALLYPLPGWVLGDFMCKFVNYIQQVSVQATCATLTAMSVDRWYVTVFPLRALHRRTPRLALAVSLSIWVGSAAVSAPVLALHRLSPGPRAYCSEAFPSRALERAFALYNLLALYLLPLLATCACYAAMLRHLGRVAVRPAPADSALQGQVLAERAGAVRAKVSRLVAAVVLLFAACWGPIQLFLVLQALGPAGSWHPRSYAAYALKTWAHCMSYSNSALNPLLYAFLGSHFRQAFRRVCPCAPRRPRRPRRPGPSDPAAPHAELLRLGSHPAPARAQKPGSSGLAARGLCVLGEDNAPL
Sequence of D(2) dopamine receptor (Homo sapiens) (P14416 whole entry, looked up): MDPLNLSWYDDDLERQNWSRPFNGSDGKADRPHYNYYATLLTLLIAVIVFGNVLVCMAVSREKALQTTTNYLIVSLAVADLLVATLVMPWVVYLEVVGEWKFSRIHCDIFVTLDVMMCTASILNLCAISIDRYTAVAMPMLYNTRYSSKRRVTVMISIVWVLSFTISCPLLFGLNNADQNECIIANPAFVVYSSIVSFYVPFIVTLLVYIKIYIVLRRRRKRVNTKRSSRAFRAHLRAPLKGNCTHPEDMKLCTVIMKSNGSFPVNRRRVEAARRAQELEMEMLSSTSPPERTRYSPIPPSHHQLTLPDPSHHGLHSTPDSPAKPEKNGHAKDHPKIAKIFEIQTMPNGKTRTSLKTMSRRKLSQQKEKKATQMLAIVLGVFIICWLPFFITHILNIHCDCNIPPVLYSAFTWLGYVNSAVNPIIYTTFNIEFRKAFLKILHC
Sequence of 5-hydroxytryptamine receptor 2A (Homo sapiens) (P28223 whole entry, looked up): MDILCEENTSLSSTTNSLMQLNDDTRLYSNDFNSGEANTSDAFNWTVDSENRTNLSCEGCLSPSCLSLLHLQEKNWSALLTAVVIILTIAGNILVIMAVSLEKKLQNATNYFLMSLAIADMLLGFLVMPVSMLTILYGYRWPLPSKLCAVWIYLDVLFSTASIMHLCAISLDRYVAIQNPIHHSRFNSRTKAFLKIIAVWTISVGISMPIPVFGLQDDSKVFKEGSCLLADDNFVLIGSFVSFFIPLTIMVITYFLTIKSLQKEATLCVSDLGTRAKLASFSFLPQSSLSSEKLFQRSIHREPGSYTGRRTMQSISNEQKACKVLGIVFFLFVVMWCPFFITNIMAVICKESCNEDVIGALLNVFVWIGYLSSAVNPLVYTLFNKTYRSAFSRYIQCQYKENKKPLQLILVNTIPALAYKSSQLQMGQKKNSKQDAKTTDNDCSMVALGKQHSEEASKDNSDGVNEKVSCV

CCCCCC[N+](=O)[O-]
not listed: [19] | [20]
inactive: all other assays above

C=CC(=O)OC
not listed: [9] | [12] | [14] | [15] | [16]
inactive: all other assays above

N#CC(CCc1ccc(Cl)cc1)(Cn1cncn1)c1ccccc1 (stereo unspecified)
not listed: [10] | [11] | [13] | [14] | [15] | [16] | [18] | [19]
inactive: all other assays above

CCS(=O)(=O)c1cccnc1S(=O)(=O)NC(=O)Nc1nc(OC)cc(OC)n1
not listed: [6] | [14]
inactive: all other assays above

C[C@]12CC[C@@H](O)C[C@@H]1CC[C@@H]1[C@@H]2CC[C@]2(C)C(=O)CC[C@@H]12
not listed: [9] | [10] | [11] | [12] | [16] | [18] | [20]
inactive: all other assays above

C[C@]12CC[C@H]3[C@@H](CCC4=CC(=O)CC[C@@H]43)[C@@H]1CC[C@@H]2OC(=O)CCC1CCCCC1
not listed: [16] | [18] | [19]
inactive: all other assays above

N#CC(C#N)=Cc1ccc(O)c(O)c1
not listed: [10] | [11] | [12] | [13] | [14] | [16] | [18] | [20]
inactive: all other assays above

NC(=O)C(Cl)Cl
not listed: [6] | [9] | [10]
inactive: all other assays above

ClC(Cl)(Cl)Cl
not listed: [10] | [11] | [12] | [16] | [19] | [20]
inactive: all other assays above

CC(=O)C(Cl)C(=O)N(C)C (stereo unspecified)
not listed: [7] | [16]
inactive: all other assays above

CC1(C(=O)Nc2ccc(O)c(Cl)c2Cl)CCCCC1
not listed: [10] | [13] | [14] | [16] | [20]
inactive: all other assays above

CCCCCCC[CH2][Sn]([Cl])([Cl])[CH2]CCCCCCC
active: [1] 30.6 µM | [3] 48.9 µM
not listed: [14] | [16] | [19]
inactive: all other assays above

ClCC(Cl)Cl
not listed: [6] | [10] | [11] | [12] | [20]
inactive: all other assays above

O=[N+]([O-])c1ccc(Cl)c(Cl)c1Cl
not listed: [6] | [15] | [16] | [17]
inactive: all other assays above

O=C(Nc1ccccc1)Nc1cnns1
not listed: [8] | [13]
inactive: all other assays above

Clc1ccc(CSC(Cn2ccnc2)c2ccc(Cl)cc2Cl)cc1 (stereo unspecified)
active: [1] 29.8 µM
inactive: [2] | [3] | [4] | [5] | [6] | [8] | [13] | [15] | [16] | [17]

O=c1c(C2CC(c3ccc(-c4ccc(Br)cc4)cc3)Cc3ccccc32)c(O)sc2ccccc12 (stereo unspecified)
active: [1] 29.8 µM | [9] 8.9 µM
not listed: [7] | [11] | [13] | [14] | [18]
inactive: all other assays above

Source: PubChem BioAssay (Tox21)
